Source: PubChem BioAssay (several laboratories)
RecA splice inh: inhibitors of M. tuberculosis RecA intein splicing; P9WHJ3; inhibition, % (test concentration not listed); cell-free RecA intein splicing, fluorescence; AID 2221; 290,000 tested, 0.75% active; in the data active = inhibition above about 30%
GDH-TPI inh: counter-screen for M. tuberculosis FBA inhibitors: GDH-TPI coupled enzymes. AID 588335. inhibition, % at 4.8 µM. GDH-TPI coupled enzyme counterscreen, NADH absorbance. 360,000 tested, 1.2% active; in the data active = inhibition above about 30%
Mtb betalactam: beta-lactam sensitization of Mtb H37Rv; M. tuberculosis H37Rv growth with meropenem, percent inhibition; inhibition, % at 25 µM; 330,000 tested, 0.27% active; AID 434955; call rule not given here;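 also: growth measured after seven days incubation then overnight dye step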
UGM FP inh: inhibitors of M. tuberculosis UDP-galactopyranose mutase; 320,000 tested, 0.06% active; AID 504406; P9WIQ1; inhibition, % at 10 µM; purified UGM, fluorescence polarization probe displacement; in the data active = inhibition above about 10%, passing the limit was not always enough
Mtb FBA inh: Mtb fructose-bisphosphate aldolase inhibition; P9WQA3; purified M. tuberculosis FBA, fluorescence read-out; inhibition, % at 1 µM; 360,000 tested, 2.3% active; in the data active = inhibition above about 27%
Target sequence (P9WQA3 whole entry, looked up): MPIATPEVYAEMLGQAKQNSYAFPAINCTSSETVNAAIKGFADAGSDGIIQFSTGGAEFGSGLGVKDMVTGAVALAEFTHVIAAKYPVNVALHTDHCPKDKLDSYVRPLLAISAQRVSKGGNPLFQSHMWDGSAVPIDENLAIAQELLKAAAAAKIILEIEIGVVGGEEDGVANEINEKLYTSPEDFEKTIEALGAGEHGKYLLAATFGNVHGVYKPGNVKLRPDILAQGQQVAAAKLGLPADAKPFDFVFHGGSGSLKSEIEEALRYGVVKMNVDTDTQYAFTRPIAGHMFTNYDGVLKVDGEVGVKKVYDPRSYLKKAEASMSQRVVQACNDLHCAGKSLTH
Rv3671c inh: inhibits the M. tuberculosis serine protease Rv3671c; 320,000 tested, 0.048% active; inhibition, % at 5.96 µM; AID 2606; in the data active = inhibition above about 38%;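 also: extracellular domain of Rv3671c used as enzyme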
Of the large screens only hits and unclear results are named; the others gave an inactive call. A selection: hits, their analogues and other compounds. The true share with any hit is near 4%.

CC1CCN(C(=O)CN2C(=O)c3cccc4cccc(c34)C2=O)CC1	GDH-TPI inh 35
CN(C)/C=C/C(=O)c1cccc(C(F)(F)F)c1	GDH-TPI inh 50.0 (no result: UGM FP inh)
Cc1ccc(S(=O)(=O)NCC2CCC(C(=O)NCCCN3CCC(C)CC3)CC2)cc1 (centres undefined)	none (no result: RecA splice inh, Mtb betalactam, UGM FP inh, Rv3671c inh)
OCC[n+]1c2ccccc2nc2ccc(N3CCOCC3)cc21	RecA splice inh 31
Cc1noc(C)c1COC(=O)CCN1c2ccccc2Sc2ccccc21	none (no result: RecA splice inh)
Cc1cc(NC(=O)CCC(=O)N(Cc2cccnc2)C(C(=O)NC(C)(C)C)c2ccccc2Cl)no1 (centres undefined)	none
COc1ccccc1C(=O)NC(=O)COC(=O)c1nccnc1N	Mtb FBA inh 144 (no result: RecA splice inh)
O=C1CCCC/C1=C\Nc1ccc(O)cc1	GDH-TPI inh 33
O=C(CCS(=O)(=O)Cc1ccccc1)N1CCN(c2ccccc2)CC1	none
C=CCSc1nc(N)c(C(=O)Nc2ccccc2OC)cc1C(=O)Nc1ccccc1	GDH-TPI inh 37
O=C(NCc1ccccc1)C1CCCN(c2cnccn2)C1 (centres undefined)	none
CCOc1ccc(CN2CCN(c3cc(C)nc4c5c(C)cc(C)nc5nn34)CC2)cc1	none (no result: GDH-TPI inh, Mtb betalactam, UGM FP inh, Mtb FBA inh, Rv3671c inh)
COc1cnc(-c2ccccn2)nc1NC(C)C	Mtb FBA inh 46.5
O=C(N/N=C/C=C\c1ccco1)c1ccccn1	GDH-TPI inh 35
Cc1c(C)c(C)c(/C=[N+](/C)[O-])c(C)c1C	none
c1ccc(C2[C@H]3CN(Cc4cccnc4)[C@H](c4ccccc4)C34CC2(c2cccnc2)C4)cc1 (some centres undefined)	RecA splice inh 37
CCOC(=O)CNC(=O)N(C)[C@H]1C[C@H]2c3[nH]c4ccccc4c3CCN2C(=O)[C@H]1[C@H](C)O	none (no result: RecA splice inh, GDH-TPI inh, Mtb betalactam, UGM FP inh, Rv3671c inh)
O=C(CCCc1ccccc1)Nc1cccc(C(=O)O)c1	none
C#CCn1c(=NC(=O)c2ccc(S(=O)(=O)N3CCc4ccccc4C3)cc2)sc2cc(S(N)(=O)=O)ccc21	GDH-TPI inh 48
COc1ccc(/C=N/NC(=O)c2cc3cc(OC)c(OC)cc3[nH]2)cc1	GDH-TPI inh 42
CCOC(=O)/C(C#N)=C1/C=Nc2ccccc2N1	none (no result: RecA splice inh)
O=C(O)c1cc(-c2cccs2)nc2ccc(F)cc12	Mtb FBA inh active
COc1ccc(-c2cc3ccc(OCC(=O)NCC4CCC(C(=O)O)CC4)cc3oc2=O)cc1 (centres undefined)	GDH-TPI inh 42, Mtb FBA inh 178
Cc1cccc(NS(=O)(=O)c2ccc(C(C)(C)C)cc2)n1	none
CCC(=O)Nc1nc(C)c(-c2csc(Nc3ccccn3)n2)s1	GDH-TPI inh 40
CC(C)C(NC(=O)c1ccccc1F)C(=O)OCC(=O)c1ccc(F)cc1 (centres undefined)	none
Cc1ccc(-n2nc(C)c3c(=O)[nH]c(C(F)(F)F)nc32)cc1	none (no result: GDH-TPI inh, Mtb FBA inh)
COc1cc(/C=N/NC(=S)NC2CC3CCC2C3)ccc1O (centres undefined)	GDH-TPI inh 52.4
CCOCCCNC(=O)c1ccc(N2CC3CC(C2)c2cccc(=O)n2C3)c(NC(=O)Nc2cccc(OC)c2)c1 (centres undefined)	none
COc1ccc2oc(C(=O)Nc3nc4ccccc4[nH]3)c(C)c2c1	GDH-TPI inh 44.5 (no result: Mtb betalactam)
Cc1ccccc1N1C(=O)C(Cl)=C(N2CCCCCC2)C1=O	none
Cc1ccc(CC(=S)N2CCOCC2)cc1	none
COc1ccccc1CCc1nnc(CCC(=O)N(C)Cc2cccc3ncccc23)o1	Mtb FBA inh 158.8
CC1(C)CC(=O)C2=C(C1)NC(Nc1nc3ccccc3o1)=NC2c1ccccn1 (centres undefined)	GDH-TPI inh 44
CC(=O)c1ccc(Nc2cc(C)nc3nc(C)nn23)cc1	GDH-TPI inh 31
COc1cccc2c3cccc(OC)c3c3[nH]cnc3c12	none (no result: RecA splice inh, Mtb betalactam, UGM FP inh, Rv3671c inh)
CCOP(=O)(c1ccccc1)c1nc(-c2ccccc2Cl)oc1N1CCCCC1 (centres undefined)	none
N=c1oc2ccccc2cc1C(=O)Nc1ccc(F)cc1	Mtb FBA inh 64 (no result: Rv3671c inh)
C=CC(=O)Nc1cccc(Oc2ccnc(Nc3ccc(N4CCN(C)CC4)cc3)n2)c1	none (no result: RecA splice inh, Mtb betalactam, UGM FP inh, Rv3671c inh)
CCOc1ccc2[nH]c(C(=O)N/N=C/c3ccc(OC)cc3)cc2c1	GDH-TPI inh 55 (no result: Rv3671c inh)
Cc1ccc(CNC(=O)CS(=O)Cc2nc(-c3ccccc3F)oc2C)cc1 (centres undefined)	none
Cc1ccc2[nH]c3ccccc3c(=O)c2c1	Mtb FBA inh 136
Clc1cc2nc3ccccn3c2cc1Cl	Mtb FBA inh 140
COc1cccc(S(=O)(=O)NC2CCN(C#N)C2)c1 (centres undefined)	none (no result: RecA splice inh)
COC(=O)C(C)Oc1ccc2c3c(c(=O)oc2c1)CCCCC3 (centres undefined)	Mtb FBA inh 146
